For some assays here: Entries with a potency or affinity are not part of this list.
Tests used:
Design in all cases: scale not given: direction of the effect not stated beside the values
[1] = molecular target: Protein translocase subunit SecA (Escherichia coli (strain K12)) (UniProt P10408); assay: Assay to Identify E. coli SecA ATPase Inhibitors; assay type: functional; conditions: 30 µM
[2] = molecular target: T1, Ubiquitin-activating enzyme e1, putative (Leishmania donovani (strain BPK282A1)) (UniProt E9BSI1); assay: Leishmania donovani Ubiquitin Activating Enzyme (LdE1); assay type: functional; conditions: 30 µM
T1 sequence (whole entry): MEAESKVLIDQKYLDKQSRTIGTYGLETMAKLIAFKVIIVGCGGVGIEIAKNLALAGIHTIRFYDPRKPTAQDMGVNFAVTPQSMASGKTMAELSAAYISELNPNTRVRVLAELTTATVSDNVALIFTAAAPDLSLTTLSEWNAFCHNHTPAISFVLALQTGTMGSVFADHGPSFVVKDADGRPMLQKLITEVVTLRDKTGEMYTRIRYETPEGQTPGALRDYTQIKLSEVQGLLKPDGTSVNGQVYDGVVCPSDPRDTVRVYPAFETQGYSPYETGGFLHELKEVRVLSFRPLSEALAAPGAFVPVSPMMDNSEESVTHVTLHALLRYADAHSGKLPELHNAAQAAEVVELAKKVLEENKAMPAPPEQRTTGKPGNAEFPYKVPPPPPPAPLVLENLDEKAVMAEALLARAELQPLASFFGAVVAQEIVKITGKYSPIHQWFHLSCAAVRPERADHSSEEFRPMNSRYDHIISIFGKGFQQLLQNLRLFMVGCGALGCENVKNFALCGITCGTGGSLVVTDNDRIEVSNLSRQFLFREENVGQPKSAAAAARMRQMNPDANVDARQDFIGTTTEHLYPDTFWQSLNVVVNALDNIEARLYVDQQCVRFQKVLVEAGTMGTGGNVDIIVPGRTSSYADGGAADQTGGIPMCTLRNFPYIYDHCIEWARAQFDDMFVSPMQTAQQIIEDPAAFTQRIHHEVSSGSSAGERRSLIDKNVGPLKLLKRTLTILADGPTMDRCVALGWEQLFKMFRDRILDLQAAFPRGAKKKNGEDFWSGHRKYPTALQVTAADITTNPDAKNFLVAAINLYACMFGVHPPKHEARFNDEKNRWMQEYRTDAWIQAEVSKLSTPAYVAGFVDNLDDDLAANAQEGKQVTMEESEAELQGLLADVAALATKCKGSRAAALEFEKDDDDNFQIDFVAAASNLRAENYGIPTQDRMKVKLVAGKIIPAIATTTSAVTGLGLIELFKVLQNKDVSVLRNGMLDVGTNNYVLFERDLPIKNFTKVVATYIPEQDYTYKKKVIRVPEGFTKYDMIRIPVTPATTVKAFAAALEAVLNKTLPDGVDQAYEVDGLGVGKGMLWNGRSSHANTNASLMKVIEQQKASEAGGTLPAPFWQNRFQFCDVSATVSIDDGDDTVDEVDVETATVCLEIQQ

[3] = molecular target: AMP-activated protein kinase, AMPK (Homo sapiens) (UniProt P54646+O43741+P54619+Q9UGJ0+Q9Y478+Q13131+Q9UGI9); assay: AMP-dependent Kinase enzyme assay. An in vitro enzyme assay that detects ADP turnover that is directly proportional to AMPK activity. This uses naive AMPK that is activated during the assay with MK-8722; assay type: functional; conditions: 30 µM
[4] = molecular target: Sialic acid-binding Ig-like lectin 9 (Homo sapiens) (UniProt Q9Y336); assay: Hs-Siglec9 ALPHAscreen SOP 20170721; conditions: 10 µM
Sequence of Sialic acid-binding Ig-like lectin 9 (Homo sapiens) (Q9Y336 whole entry): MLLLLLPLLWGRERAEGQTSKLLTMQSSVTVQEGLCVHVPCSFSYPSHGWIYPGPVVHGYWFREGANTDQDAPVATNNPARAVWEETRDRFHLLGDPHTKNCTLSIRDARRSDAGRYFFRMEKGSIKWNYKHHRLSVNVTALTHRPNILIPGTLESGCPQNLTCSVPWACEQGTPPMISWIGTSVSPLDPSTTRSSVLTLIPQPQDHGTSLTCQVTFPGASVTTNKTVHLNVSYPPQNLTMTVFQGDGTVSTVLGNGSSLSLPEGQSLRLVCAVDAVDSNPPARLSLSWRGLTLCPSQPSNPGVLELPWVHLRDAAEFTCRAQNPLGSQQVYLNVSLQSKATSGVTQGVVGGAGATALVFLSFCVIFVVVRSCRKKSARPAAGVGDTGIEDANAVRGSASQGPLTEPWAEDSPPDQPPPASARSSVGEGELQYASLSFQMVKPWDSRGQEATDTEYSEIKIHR

Trypanosoma cruzi = assay: Trypanosoma cruzi phosphomannomutase and mannose-1-phosphate guanylyltransferase assay; assay type: functional; conditions: 10 µM
[5] = molecular target: T2, Arginase-2, mitochondrial (Homo sapiens) (UniProt P78540); assay: in vitro enzyme assay to detect the production of urea directly proportional to the activity of Arginase II; assay type: functional; conditions: 33.3 µM; also: in the data most compounds retested in dose-response had high values
T2 sequence (whole entry): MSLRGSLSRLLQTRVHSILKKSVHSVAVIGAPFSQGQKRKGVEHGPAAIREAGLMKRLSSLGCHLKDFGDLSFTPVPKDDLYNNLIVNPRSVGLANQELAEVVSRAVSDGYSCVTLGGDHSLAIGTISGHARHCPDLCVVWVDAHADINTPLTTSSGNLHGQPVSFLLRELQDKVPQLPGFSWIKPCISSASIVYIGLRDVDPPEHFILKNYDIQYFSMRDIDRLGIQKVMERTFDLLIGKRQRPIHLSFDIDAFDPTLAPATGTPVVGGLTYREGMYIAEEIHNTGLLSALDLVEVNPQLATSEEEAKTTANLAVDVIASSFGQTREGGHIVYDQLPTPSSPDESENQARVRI

[6] = molecular target: T3, Proteasome subunit beta (Trypanosoma cruzi) (UniProt O96673); assay: Trypanosoma cruzi proteasome chymotrypsin-like activity (TcProtChymo) assay.; also: in the data most compounds retested in dose-response had high values; assay type: functional; conditions: 9.37 µM
T3 sequence (whole entry): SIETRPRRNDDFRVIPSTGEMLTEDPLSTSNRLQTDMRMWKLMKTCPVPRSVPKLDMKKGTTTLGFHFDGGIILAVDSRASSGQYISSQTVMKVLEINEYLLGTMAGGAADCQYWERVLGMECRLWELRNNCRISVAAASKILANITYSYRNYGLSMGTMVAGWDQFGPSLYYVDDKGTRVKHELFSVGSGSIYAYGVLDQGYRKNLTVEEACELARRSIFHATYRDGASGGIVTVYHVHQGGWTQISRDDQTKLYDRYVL

Homo sapiens = species on record: Homo sapiens; assay: To identify inhibition of the IFN signalling (Jak-Stat) pathway via expression of an eGFP reporter gene under the control of an IFN-stimulated response element (ISRE) containing MxA promoter.; assay type: functional; conditions: 30 µM
[7] = molecular target: T4, Tyrosyl-tRNA synthetase, putative (Trypanosoma cruzi (strain CL Brener)) (UniProt Q4DSP6); assay: Trypanosoma cruzi tyrosyl tRNA synthetase (TcYRS) _High Tyrosine SOP; assay type: functional; conditions: 30 µM; also: in the data most compounds retested in dose-response had high values
T4 sequence (whole entry): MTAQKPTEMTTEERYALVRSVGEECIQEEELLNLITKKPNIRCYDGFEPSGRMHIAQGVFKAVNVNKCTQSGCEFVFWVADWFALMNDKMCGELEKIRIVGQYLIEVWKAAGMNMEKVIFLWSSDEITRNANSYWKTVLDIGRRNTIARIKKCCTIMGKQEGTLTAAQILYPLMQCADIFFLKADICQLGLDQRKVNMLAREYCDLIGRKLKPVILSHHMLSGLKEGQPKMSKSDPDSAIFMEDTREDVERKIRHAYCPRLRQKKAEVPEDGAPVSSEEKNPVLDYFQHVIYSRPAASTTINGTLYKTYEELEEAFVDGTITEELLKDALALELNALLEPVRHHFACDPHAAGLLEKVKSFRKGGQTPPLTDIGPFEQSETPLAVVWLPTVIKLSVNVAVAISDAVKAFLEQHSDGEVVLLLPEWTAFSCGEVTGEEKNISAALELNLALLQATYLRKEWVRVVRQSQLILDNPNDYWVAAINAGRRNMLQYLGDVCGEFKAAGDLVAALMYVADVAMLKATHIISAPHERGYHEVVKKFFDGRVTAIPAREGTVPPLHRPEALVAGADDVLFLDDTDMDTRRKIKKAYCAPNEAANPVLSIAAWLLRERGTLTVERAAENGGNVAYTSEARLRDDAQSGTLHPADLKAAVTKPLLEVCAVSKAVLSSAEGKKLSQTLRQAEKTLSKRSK

[8] = molecular target: T4, Tyrosyl-tRNA synthetase, putative (Trypanosoma cruzi (strain CL Brener)); assay: Trypanosoma cruzi tyrosyl tRNA synthetase (TcYRS) SOP; assay type: functional; conditions: 30 µM
[9] = molecular target: Chromo domain-containing protein 1 (Saccharomyces cerevisiae (strain ATCC 204508 / S288c) (Baker's yeast)) (UniProt P32657); assay: ScCHD-1 Enzyme Inhibition Assay; assay type: functional; conditions: 30 µM; also: in the data most compounds retested in dose-response had high values
Sequence of Chromo domain-containing protein 1 (Saccharomyces cerevisiae (strain ATCC 204508 / S288c) (Baker's yeast)) (P32657 whole entry, the tested form may be a part): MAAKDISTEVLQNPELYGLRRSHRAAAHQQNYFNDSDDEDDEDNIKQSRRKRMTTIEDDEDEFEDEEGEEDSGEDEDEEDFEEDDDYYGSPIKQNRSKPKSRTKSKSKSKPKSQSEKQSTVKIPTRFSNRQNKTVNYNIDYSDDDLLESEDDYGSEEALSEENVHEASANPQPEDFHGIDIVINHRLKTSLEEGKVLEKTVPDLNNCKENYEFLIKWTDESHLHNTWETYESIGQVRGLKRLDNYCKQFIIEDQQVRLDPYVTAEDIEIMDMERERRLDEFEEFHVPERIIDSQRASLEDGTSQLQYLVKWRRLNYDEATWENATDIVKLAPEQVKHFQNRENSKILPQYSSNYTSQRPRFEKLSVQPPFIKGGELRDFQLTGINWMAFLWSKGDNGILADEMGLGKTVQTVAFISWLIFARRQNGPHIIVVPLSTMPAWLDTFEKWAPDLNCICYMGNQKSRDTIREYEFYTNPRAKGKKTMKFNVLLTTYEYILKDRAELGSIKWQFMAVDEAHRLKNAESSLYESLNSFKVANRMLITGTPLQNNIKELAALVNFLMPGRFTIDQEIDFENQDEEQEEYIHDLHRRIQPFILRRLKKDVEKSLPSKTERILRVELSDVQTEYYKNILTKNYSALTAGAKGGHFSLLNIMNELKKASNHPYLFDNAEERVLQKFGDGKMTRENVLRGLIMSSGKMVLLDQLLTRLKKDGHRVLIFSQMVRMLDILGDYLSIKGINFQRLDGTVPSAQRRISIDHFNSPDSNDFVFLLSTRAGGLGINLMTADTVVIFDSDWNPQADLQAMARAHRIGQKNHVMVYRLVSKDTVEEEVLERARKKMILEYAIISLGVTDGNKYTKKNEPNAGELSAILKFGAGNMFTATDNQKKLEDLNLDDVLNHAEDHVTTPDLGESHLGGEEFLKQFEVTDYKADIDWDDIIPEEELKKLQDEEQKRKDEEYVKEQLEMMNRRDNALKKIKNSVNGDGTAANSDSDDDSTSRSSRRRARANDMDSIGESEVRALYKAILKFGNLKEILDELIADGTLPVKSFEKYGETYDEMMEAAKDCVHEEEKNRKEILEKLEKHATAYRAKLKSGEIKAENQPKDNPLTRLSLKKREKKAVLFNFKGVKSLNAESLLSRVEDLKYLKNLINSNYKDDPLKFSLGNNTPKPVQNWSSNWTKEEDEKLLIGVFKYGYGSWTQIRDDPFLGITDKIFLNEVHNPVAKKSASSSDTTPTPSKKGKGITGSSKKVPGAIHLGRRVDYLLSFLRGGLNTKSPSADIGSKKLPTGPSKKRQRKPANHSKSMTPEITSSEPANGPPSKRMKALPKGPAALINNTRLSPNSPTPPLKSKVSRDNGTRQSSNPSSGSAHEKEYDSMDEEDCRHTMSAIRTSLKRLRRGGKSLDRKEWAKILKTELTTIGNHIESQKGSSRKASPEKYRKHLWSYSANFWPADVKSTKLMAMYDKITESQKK

Sequence of Protein translocase subunit SecA (Escherichia coli (strain K12)) (P10408 whole entry): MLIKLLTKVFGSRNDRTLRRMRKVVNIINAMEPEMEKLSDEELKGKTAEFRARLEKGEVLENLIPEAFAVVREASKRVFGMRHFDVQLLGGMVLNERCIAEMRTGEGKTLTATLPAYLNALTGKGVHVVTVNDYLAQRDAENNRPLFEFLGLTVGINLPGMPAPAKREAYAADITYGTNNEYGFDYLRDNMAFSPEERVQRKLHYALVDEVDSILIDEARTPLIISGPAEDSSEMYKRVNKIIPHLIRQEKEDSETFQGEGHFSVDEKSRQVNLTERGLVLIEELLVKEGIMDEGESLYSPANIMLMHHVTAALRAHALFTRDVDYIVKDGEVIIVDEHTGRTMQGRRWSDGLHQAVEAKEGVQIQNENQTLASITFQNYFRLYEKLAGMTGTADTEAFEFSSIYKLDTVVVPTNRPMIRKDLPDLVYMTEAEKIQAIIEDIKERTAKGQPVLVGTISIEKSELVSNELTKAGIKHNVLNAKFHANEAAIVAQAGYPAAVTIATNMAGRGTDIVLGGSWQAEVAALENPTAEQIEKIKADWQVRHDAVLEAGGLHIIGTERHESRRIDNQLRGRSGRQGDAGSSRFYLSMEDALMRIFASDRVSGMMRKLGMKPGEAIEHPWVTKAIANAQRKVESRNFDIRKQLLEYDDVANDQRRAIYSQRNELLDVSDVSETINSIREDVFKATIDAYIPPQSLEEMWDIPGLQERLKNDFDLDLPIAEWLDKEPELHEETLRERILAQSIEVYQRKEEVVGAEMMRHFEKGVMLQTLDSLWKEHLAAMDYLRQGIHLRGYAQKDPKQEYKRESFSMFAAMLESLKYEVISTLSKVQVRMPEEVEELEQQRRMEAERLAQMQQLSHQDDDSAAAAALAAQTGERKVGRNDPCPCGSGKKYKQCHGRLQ

Row | SMILES | Percent Effect [1] [%] | Percent Effect [2] [%] | Percent Effect [3] [%] | Percent Effect [4] [%] | Percent Effect (Trypanosoma cruzi) [%] | Percent Effect [5] [%] | Percent Effect [6] [%] | Percent Effect (Homo sapiens) [%] | Percent Effect [7] [%] | Percent Effect [8] [%] | Percent Effect [9] [%]
1 | CC(C)Cc1cc(NC(=O)c2ccc[nH]2)n(C)n1 | -5.53 | 5.2 | 3.29 | 6.59 | -5.24 | -5.34 | -0.169 | 0.305 | 5.83 | 14.6 | -7.26
2 | CCc1cnc2c(c1NCc1cccc(OC)c1)c(=O)n(C)c(=O)n2C | -0.146 | 23.4 | -3.97 | -14.3 | 0.0986 | -4.52 | 5.74 | 19.2 | 3.17 | 14.1 | -8.85
3 | O=C(c1ccccn1)N1CCn2cnc(COCC3CC3)c2C1 | -2.21 | 0 | 3.19 | 4.7 | -2.86 | 3.23 | 9.57 | -0.697 | -10.6 | -16.7 | -11
4 | COC(=O)c1cccn1C1CCN(C(=O)c2cc(C)ccc2O)CC1 | -8.92 | 18.2 | 3.73 | -0.853 | -7.12 | 0.712 | 6.25 | 38.3 | 2.91 | 9.76 | -5.74
5 | O=C1CC(c2ccc(C(=O)O)cc2)c2ncn(-c3cccc(F)c3)c2N1 (configuration not stated) | -3.41 | 9.33 | -61.2 | -4.05 | -4.13 | 7.57 | 13.3 | -9.89 | 10.6 | 15.4 | -7.23
6 | COc1ncnc2c1CCN(c1cc(C(F)(F)F)ncn1)CC2 | -3.48 | 8 | 4.03 | -3.21 | -6.56 | -57.5 | 6.67 | 20.9 | -1.04 | 7.5 | -7.82
7 | N#CC1(C(=O)NCCCNc2ccc(C(F)(F)F)cn2)CCCC1 | 0.186 | -2.63 | 6.89 | 5.29 | 0.376 | 1.53 | 7.18 | 23 | 2.45 | 4.88 | -0.995
8 | Cc1oc(-c2ccsc2)nc1CC(=O)NCCS(C)(=O)=O | -3.85 | 5.2 | 2.35 | 5.36 | -2.26 | -4.14 | 9.48 | 3.37 | -1.07 | 6.17 | -2.55
9 | Cc1ccc(-c2cccc(-c3ccn(CCN4CCCC4)n3)c2)nn1 | -0.771 | -8.11 | -1.02 | 3.72 | -3.09 | 0.952 | 4.31 | 7.06 | 5.82 | 0 | 0.00646
10 | C[C@H]1C[C@H]2CN(C(=O)c3ccncn3)CC[C@H]2O1 | -6.88 | 2.7 | -0.849 | -1.39 | 2.54 | 2.08 | 12.1 | -0.328 | 6.93 | 1.22 | -3.3
11 | CCc1ncnc2c1CCN(Cc1ccccn1)CC2 | -1.83 | -1.33 | -3.43 | -1.27 | -5.11 | -11.4 | 0 | -11.7 | -3.17 | -5.13 | -3.62
12 | CN1CCN(C(=O)c2nc3c(o2)CN(C(=O)c2cccnc2)C3)CC1 | -2.08 | 0 | -4.16 | 2.81 | -1.28 | -5.52 | 14 | 2.22 | 1.07 | 8.64 | 1.76
13 | CCc1nnsc1C(=O)N1CCCN(Cc2cnn(C)c2)CC1 | -0.656 | -2.6 | -0.0421 | -5.43 | 7.74 | -0.21 | -1.05 | -10.1 | 0.952 | 2.35 | -0.342
14 | Cn1cc(C(=O)NC[C@@H]2OC[C@H]3CN(S(C)(=O)=O)CC[C@H]32)cn1 | -0.605 | -74 | -4.74 | 17 | 7.74 | -1.6 | 11 | 9.87 | 5.21 | 1.24 | -6.34
15 | CCOCC(O)CN1CCN(C(=O)c2ccccc2Cl)CC1 (configuration not stated) | -5.28 | 5.26 | 5.55 | 2.24 | 0 | 2.3 | -3.17 | -0.893 | 1.47 | 7.32 | 4.97
16 | O=C(NCCCc1ccncc1)C1CCCN(Cc2ccco2)C1 (configuration not stated) | -4.69 | 5.33 | 3.79 | -5.72 | -10.8 | 1.04 | 17.6 | 29.8 | -1.64 | 6.17 | -7.2
17 | O=C(c1ccc(-n2cccn2)nc1)N1CCC(Nc2cccnn2)CC1 | -8.1 | 10.4 | 4.61 | 12.7 | 1.47 | 0.632 | 12.8 | 5.75 | 6.67 | 9.41 | -8.74
18 | CCc1nc(CN(CC(N)=O)C(C)C)cs1 | -2.67 | 17.7 | 0.603 | 3.91 | 1.23 | -1.14 | 7.78 | 7.33 | 10.3 | 21.5 | -2.93
19 | CN1CCCC[C@@H]2[C@H]1[C@@H](c1ccccc1)CCN2C(=O)c1cnccn1 | -4.56 | 1.35 | 4.14 | 1.98 | 0.988 | -3.48 | 21.2 | -2.99 | 5.38 | 11.7 | -17.5
20 | Cc1cc(C)nc(Nc2cccc(C3CCCN(C)C3)n2)n1 (configuration not stated) | -4.27 | 1.35 | 9.63 | -3.78 | 2.77 | -3.94 | 4.68 | -3.42 | 2.15 | 6.49 | -16.2
21 | O=C(c1cccn2ccnc12)N1CCCN(c2cccnn2)CC1 | -3.74 | -5.2 | 6.04 | 5.27 | 4.8 | 1.9 | -0.404 | -11.5 | 0.952 | 2.35 | -10.1
22 | COc1ccc(CNC2CCCN(Cc3noc(C)n3)C2)cc1F (configuration not stated) | -10.4 | 10.4 | 0.711 | 4.31 | -5.06 | -3.2 | -1.01 | 32.5 | 0.971 | -2.44 | -5.61
